Where “and” joins values, the source holds several entries; their conditions need not be identical. Equal values may be shown once. Compounds without any hit were thinned out: in the full panel of roughly 83,000, 20% have a hit.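 Negative percent growth values reflect cell death: -40 means 40% of the cells present at the start died, and -100 means all died.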 Unmarked numbers belong to inactive results. Calls of active or inactive are those of the source. Rule for the calls: active = growth percent below 10; inactive = the rest.
Each compound was assayed on MDA-MB-468 breast (assay: NCI-60 one-dose screen, 48 h (100 = growth as untreated, 0 = no growth, -100 = all killed)). Settings: 10 µM unless noted.
`COc1ccc(C/C(C)=C(/c2ccc(OCCN3CCCCCC3)cc2)c2ccc(OC(=O)NCc3ccccc3)cc2)cc1` gave a growth of 83%.
`CCCCCCCN(CCCCCCC)C(=N)c1ccnc2ccccc12` was tested, and the growth was -83.5% (active).
`COc1c([C@@H](CC(C)C)OC(C)=O)ccc2c1C(=O)OCc1cc(C)cc(O)c1O2` was tested, and the growth was 8.08% (active).
Compound `O=C(OCc1ccc2c(Cl)cc(Cl)c(O)c2n1)N1CCNCC1` has a growth of 33.6%.
Compound `O=C1OC(c2ccccc2)=N/C1=C\c1ccccc1` has a growth of 92.4%.
In the case of `O=C(/C=C/c1cccnc1)/C=C/c1cccnc1`, the growth is reported as -64.1% (active).
In the case of `CCNc1cc2c(cc1Br)-c1ccccc1C2=O`, the growth is reported as 50.2%.
For `O=S(Cc1ccccc1)/C(=C/NC(=S)Nc1ccccc1)c1ccccc1` (stereo not given), the growth was 108%.
Compound `CCN1c2ccccc2C(Cl)(c2ccc(N(C)C)cc2)c2ccccc21` has a growth of 86.6%.
With `Cc1nn(-c2ccccc2)cc1/C=N/Nc1nc(Nc2ccccc2)nc(Nc2ccc(S(N)(=O)=O)cc2)n1` the growth was -37.1% (active).
For `O=C(Nc1cccc(Cn2c(=O)[nH]c3ccc(Oc4ncccn4)cc3c2=O)c1)c1cccc(Cl)c1`, the growth was 18.6%.
Work on `Cc1cc(Nc2nc(N[C@@H](C)c3ncc(F)cn3)ncc2Cl)n[nH]1` yielded a growth of 100%.
`COc1cc2c3cc1Oc1c(OC)c(OC)cc4c1C(Cc1ccc(O)c(c1)Oc1ccc(cc1)CC3N(C)CC2)N(C)CC4` (stereo not given) was tested, and the growth was -72.3% (active).
With `Brc1cnc2[nH]cc(-c3nnc(-c4ccccc4)o3)c2c1` the growth was 60.3%.
With `CCN1CCN(c2cc(C(=O)Nc3nc(-c4cc(OC)c(OC)c(OC)c4)cs3)cc(C(F)(F)F)c2)CC1` the growth was 84.8%.
`COc1ccc(Oc2nc(Nc3ccc(N4CCOCC4)cc3)ncc2NC(=O)c2cccc(C(F)(F)F)c2)cc1` was tested, and the growth was 93%.
Work on `CCNC(=O)Oc1ccc(/C(=C(/C)c2ccc(OC)cc2)c2ccc(OCCN3CCCCCC3)cc2)cc1` yielded a growth of 38.3%.
For `COc1ccc(CNc2c3ccccc3nc3ccccc23)cc1F`, the growth was -18.7% (active).
For `CCCCCCN1C=C/C(=C\C(=O)n2ccc3ccccc32)c2ccccc21`, the growth was -12% (active).
For `COc1ccc(-n2nc(C)c3c(Nc4ccc(NC(=O)Nc5cccc(C(F)(F)F)c5)cc4)ncnc32)cc1`, the growth was -14% (active).
For `O=C(/C=C/c1ccccc1)c1ccccc1O`, the growth was 64.4%.
`CC(C)(C)c1ccc(O)c(C2CCCCC2)c1` showed a growth of 111%.
`CCN1CCN(c2ccc(Nc3ncnc4c3nnn4CCc3cc(OC)cc(OC)c3)cc2)CC1` was tested, and the growth was 76.1%.
`COc1ccc(OC)c(C2C(C#N)=C(N)Oc3cc(O)ccc32)c1` (stereo not given) showed a growth of 81.1%.
Work on `CC(C)CC(NC(=O)C(CCCN=C(N)N)NC(=O)OCc1ccccc1)C(=O)NC(CNC(=O)/C=C/c1ccccc1)C(C)C` (stereo not given) yielded a growth of 94.4%.
For `CC1Cc2ccc(OCCN(C)C)cc2C1=O` (stereo not given), the growth was 96.2%.
`C[C@H]1c2ccccc2CN1CCCOc1cc2c(cc1OCC1CC1)C1(CCCC1)C(N)=N2` was tested, and the growth was 29.2%.
`CSC1=Nc2c(c(C)c(-c3ccccc3)n2CCCCl)C2=NC(=O)CN12` gave a growth of 47.3%.
With `Cc1ncc(C(=O)Nc2ccc(CN3CCN(C)CC3)c(C(F)(F)F)c2)cc1C#Cc1cnc(N)c2ccncc12` the growth was -36.7% (active).
`Cc1cnc(C(=O)Nc2nc3ccc(S(=O)(=O)Nc4ccc(C(C)(C)C)cc4)cc3[nH]2)cn1` was tested, and the growth was -11.4% (active).
`N#CCCN(NC(=O)OCc1ccccc1)C(=O)OCc1ccccc1` gave a growth of 116%.
With `Cc1ccc2oc3nc(C)c(C(=O)NCc4ccccc4)cc3c(=O)c2c1` the growth was 96.7%.
`COc1ccc2c(c1)C(C)Cc1c(ncnc1-n1c(C)nc3ccccc31)N2C` (stereo not given) gave a growth of 26.2%.
`N#CC1=C(N)Oc2nc[nH]c(=O)c2C1c1cccs1` (stereo not given) gave a growth of 99.3%.
For `COc1cc(NCCCCN=C(N)NC(N)=NC(C)C)c2ncccc2c1`, the growth was -61.8% (active).
In the case of `COc1ccc(/C(C)=C(\c2ccc(Cl)cc2)c2ccc(OCCCN(C)C)cc2)cc1`, the growth is reported as 82.7%.
For `O=C(/C=C/c1ccccc1)c1cccc(O)c1`, the growth was 111% and 90.2%.
For `O=C(NCc1ccc(Cn2c(=O)sn(-c3ccccc3)c2=O)cc1)OCc1ccc2cccc(O)c2n1`, the growth was -73.3% (active).
`CC[C@@H](C(=O)[C@@H](C)[C@@H](O)[C@H](C)[C@@H]1O[C@@H]([C@@H](CC)C(=O)N(CC)CC)CC[C@@H]1C)C1O[C@]2(C=CC(=O)[C@]3(CC[C@@](C)([C@H]4CC[C@](O)(CC)[C@H](C)O4)O3)O2)[C@H](C)C[C@@H]1C` (stereo not given in full) was tested, and the growth was -12.9% (active).
In the case of `CCOC(=O)c1cc(C(=O)c2cc(OC)cc(OC)c2)n2ccc3ccccc3c12`, the growth is reported as 74.5%.

Reference: PubChem BioAssay (NCI)
